STK33 kin inh: STK33 kinase inhibitors, primary screen, biochemical, luminescence, ADP-Glo, MBP substrate | AID 2322, 2010 | inhibition, % at 12.5 µM | Serine/threonine-protein kinase 33 (Homo sapiens), Q9BYT3 | 0.44% of 27,000 active; in the data active = inhibition above about 20%
Target sequence (Q9BYT3 whole entry, looked up): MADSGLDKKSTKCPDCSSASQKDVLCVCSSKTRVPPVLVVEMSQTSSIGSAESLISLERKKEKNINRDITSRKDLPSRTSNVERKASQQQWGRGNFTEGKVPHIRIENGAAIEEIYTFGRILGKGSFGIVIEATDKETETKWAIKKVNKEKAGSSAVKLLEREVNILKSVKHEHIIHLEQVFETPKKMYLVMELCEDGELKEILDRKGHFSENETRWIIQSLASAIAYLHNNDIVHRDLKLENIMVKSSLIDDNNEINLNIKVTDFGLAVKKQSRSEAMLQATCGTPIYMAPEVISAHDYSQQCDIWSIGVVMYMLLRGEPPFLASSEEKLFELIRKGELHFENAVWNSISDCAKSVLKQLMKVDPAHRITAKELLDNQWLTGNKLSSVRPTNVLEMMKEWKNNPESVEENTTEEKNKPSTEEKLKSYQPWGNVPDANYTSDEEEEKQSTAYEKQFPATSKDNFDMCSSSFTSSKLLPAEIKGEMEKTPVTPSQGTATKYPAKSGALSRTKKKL
PD-1 reverse act: activators reversing PD-1 mediated T-cell inhibition, primary screen, luminescence, primary human CD4 T cells, PD-L1 beads | activation, % (concentration not given with the values) | CellTiter-Glo 96 h | 29,000 tested, under 10 active | AID 2316, 2010; call rule not given here;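 also: 0% = median vehicle wells and 100% = positive control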
NOMO-1 viab: NOMO-1 AML cell viability reduction, primary screen, STK33 inhibitor project, CellTiter-Glo luminescence; inhibition, % (test concentration not listed); 7.5% of 37,000 active; AID 2330, 2010; NOMO-1 AML viability, 72 h; in the data active = inhibition above about 80%
* hit, by the source's call; ? = inconclusive; / = no result shown. The entries come from a sample that favours hits as a whole.

SMILES	STK33 kin inh	PD-1 reverse act	NOMO-1 viab
C[C@@H]1CN([C@H](C)CO)C(=O)c2cccc(NC(=O)CCCCCC(=O)Nc3ccccc3N)c2O[C@@H]1CN(C)S(=O)(=O)c1ccc(Cl)cc1	/	1.5	94.6*
C[C@H](CO)N1C[C@H](C)[C@H](CN(C)Cc2ccc(C(F)(F)F)cc2)Oc2c(NC(=O)c3nc4ccccc4s3)cccc2C1=O	/	-7.2	95.6*
Cc1cccc(C)c1OCC(=O)Nc1ccccc1C(=O)Nc1ccc(C(=O)O)cc1	-2.0	1.7	0.0
CCOc1ccc(NC(=O)Cn2cnc3scc(-c4ccc5ccccc5c4)c3c2=O)cc1	-0.4	0.1	-2.0
Cc1sc2nc3c4ccccc4c(NCc4ccccn4)nn3c(=O)c2c1C	-1.6	-10.9	?
Cc1cc(C)nc(SCC(=O)N2CCN(c3nnc(-c4ccccc4)c4ccccc34)CC2)n1	-2.5	0.2	-10.1
c1ccc(-n2c(SCc3nc4ccccc4s3)nnc2-c2cccs2)cc1	5.3	-3.3	38.8
C[C@@H]1CN([C@H](C)CO)C(=O)Cc2cc(NC(=O)CCCCCC(=O)Nc3ccccc3N)ccc2O[C@H]1CN(C)Cc1ccncc1	/	1.9	-4.1
C[C@@H]1CN([C@@H](C)CO)C(=O)Cc2cc(NC(=O)NC3CCCCC3)ccc2O[C@@H]1CN(C)C(=O)Nc1ccc(C(F)(F)F)cc1	-2.2	-2.6	13.7
NC(=O)NCCc1ccccc1	/	0.8	-20.0
COC(=O)C1=C(C)NC(C)=C(C(=O)OC)C1c1ccc(C(C)C)cc1	/	-0.1	110.2*
COc1cc(-c2cc(=O)c3c(O)c(OC)c(OC)c(O)c3o2)ccc1O	65.4*	/	/
Cc1ccc(NC(=O)CSc2nccc(C)n2)cc1	1.2	/	-7.2
CCSC1=C(C#N)C(c2cccs2)C(C(=O)Nc2ccccc2)=C(C)N1 (stereo not given)	/	0.3	16.6
C[C@H]1CN([C@@H](C)CO)C(=O)c2cc(NC(=O)Nc3ccc(F)cc3)ccc2O[C@H]1CN(C)Cc1ccc(Cl)c(Cl)c1	1.1	1.1	99.4*
O=C(COc1ccccc1[N+](=O)[O-])Nc1ccc2oc(-c3ccc(Cl)cc3Cl)nc2c1	-4.4	3.9	28.7
Cc1ccc(S(=O)(=O)N(C)CC(=O)Nc2ccccc2Sc2ccccc2)cc1	5.0	-0.3	9.1
Cc1ccc(N=Cc2cc3ccccc3nc2Cl)cc1Cl	/	-4.0	113.9*
COc1cc2c(c(OC)c1OC)C[C@H]1COC(=O)[C@@H]1Cc1c-2cc(OC)c(OC)c1OC	-1.8	/	/
O=C1Cc2c([nH]c3ccc([N+](=O)[O-])cc23)-c2ccccc2N1	22.6*	-13.7	99.3*
C[C@@H]1CC[C@]2(C(=O)OC3OC(CO)C(OC4OC(CO)C(O)C(O)C4O)C(O)C3O)CC[C@]3(C)C(=CCC4[C@@]5(C)CC[C@H](O)[C@](C)(C(=O)O)C5CC[C@]43C)C2[C@]1(C)O (stereo not given in full)	-2.7	1.2	5.7
CSc1nc2ccccc2c(=O)n1C	/	-0.2	11.0
COC(=O)COc1ccc(S(=O)(=O)NC2CCCCCC2)cc1	-1.5	-5.9	119.3*
O=C(c1ccc(NS(=O)(=O)c2cccc3cccnc23)cc1)N1CCOCC1	-2.2	0.1	-10.8
C=C1C(=O)O[C@@H]2C3C(=C(C)[C@@H](O)[C@@H](OC(=O)/C(=C/C)COC(C)=O)[C@@H]12)C(=O)[C@H]1O[C@@]31C (stereo not given in full)	-1.7	-8.9	118.9*
SMILES	STK33 kin inh	PD-1 reverse act	NOMO-1 viab
O=[n+]1c(CO)c(CO)n([O-])c2ccccc21	/	0.9	29.4
C[C@H]1CN([C@@H](C)CO)C(=O)c2cccc(NS(C)(=O)=O)c2O[C@H]1CN(C)Cc1ccc(C(=O)Nc2ccccc2N)cc1	/	1.6	45.0
C[C@@H]1CN([C@@H](C)CO)C(=O)c2cccc(NC(=O)C3CCCCC3)c2O[C@@H]1CN(C)CC1CC1	/	1.8	31.5
COc1ccc(S(=O)(=O)Nc2ccc3c(c2)C(=O)N([C@@H](C)CO)C[C@@H](C)[C@H](CN(C)Cc2ccc(C(F)(F)F)cc2)O3)cc1	2.9	1.0	113.5*
CCN(CC)CCNc1ncnc2c1sc1nc(N3CCCC3)c3c(c12)CC(C)(C)OC3	0.1	-10.2	113.3*
Cc1ccc(NC(=O)CN(c2cc(Cl)c(Cl)cc2Cl)S(C)(=O)=O)cc1	1.8	1.4	16.1
COC(=O)C(C)Sc1nnc(-c2ccc(Br)cc2)o1 (stereo not given)	/	0.2	39.9
CC(C)NC(=O)Nc1cccc2c1O[C@@H](CN(C)Cc1ccc(C(=O)Nc3ccccc3N)cc1)[C@@H](C)CN([C@H](C)CO)C2=O	/	2.4	70.8
Cc1ccc(CCC(=O)Nc2cc(Cl)cc(Cl)c2)o1	1.1	-6.9	47.9
Cc1c(Cl)cccc1NC(=O)CN(c1ccccc1)S(C)(=O)=O	-2.3	/	34.3
CC1(C)CC[C@]2(C(=O)O[C@@H]3O[C@H](CO)[C@@H](O)[C@H](O)[C@H]3O)CC[C@]3(C)C(=CCC4[C@@]5(C)C[C@H](O)[C@H](O[C@@H]6O[C@H](C(=O)O)[C@@H](O)[C@H](O)[C@H]6O)[C@@](C)(CO)C5CC[C@]43C)C2C1 (stereo not given in full)	-1.7	-0.6	-0.1
CC(C)OC(=O)CSc1nc(-c2cccs2)cc(C(F)(F)F)c1C#N	0.0	-1.1	40.3
C/C=C(\C)C(=O)O[C@@H]1c2c(ccc3ccc(=O)oc23)OC(C)(C)[C@@H]1OC(C)=O	2.0	/	27.4
C[C@@H]1CCCCO[C@@H](CN(C)Cc2ccc(Cl)c(Cl)c2)[C@@H](C)CN([C@H](C)CO)C(=O)c2cc(NC(=O)Nc3ccc(F)cc3)ccc2O1	4.6	-1.5	134.4*
Cc1ccc([N+](=O)[O-])cc1NC(=O)CN(C)S(=O)(=O)c1cc(Cl)ccc1Cl	-8.4	0.3	14.9
O=C(CCN1C(=O)C2C3c4ccccc4C(c4ccccc43)C2C1=O)Oc1cccc2cccnc12 (stereo not given)	-1.4	-15.7	118.0*
C[C@@H]1CN([C@H](C)CO)C(=O)c2cc(NC(=O)Nc3ccc(F)cc3)ccc2O[C@H]1CN(C)Cc1ccc(-c2ccccc2)cc1	/	-11.3	126.1*
CC(=O)Cc1ccccc1OCC(=O)O	-10.3	/	11.2
COc1ccc(C)cc1NC(=O)CN1C(=O)c2cccc3cccc1c23	4.3	/	57.2
COc1ccc(S(=O)(=O)N(C)C[C@@H]2Oc3ccc(NC(=O)Nc4ccc(C(F)(F)F)cc4)cc3C(=O)N([C@H](C)CO)C[C@H]2C)cc1	/	1.7	112.7*
CCOc1ccc(C(=O)NC2CCCCC2)cc1	/	-0.6	9.1
O=C(/C=C/C=C/c1ccc2c(c1)OCO2)N1CCCC1	-2.3	/	/
C[C@H]1CN([C@@H](C)CO)C(=O)c2cccc(NC(=O)c3nc4ccccc4s3)c2O[C@@H]1CN(C)Cc1ccc(C(F)(F)F)cc1	/	/	68.9
CN1C(=O)c2ccccc2NC(=O)/C1=C\c1ccccc1	0.8	0.7	2.0
COc1c(O)c2c(=O)cc(OC)c3c4c(OC)cc(=O)c5c(O)c(OC)c(C[C@@H](C)OC(=O)c6ccccc6)c(c(c1C[C@@H](C)OC(=O)Oc1ccc(O)cc1)c23)c54	0.1	-9.9	141.6*
SMILES	STK33 kin inh	PD-1 reverse act	NOMO-1 viab
O=C(Nc1ccc(I)cc1C(=O)NCc1ccco1)c1ccco1	7.6	-2.5	32.6
C[C@@H]1CN([C@H](C)CO)C(=O)c2cccc(NC(=O)c3ccc(-c4nccs4)cc3)c2O[C@H]1CN(C)Cc1ccc(C(=O)O)cc1	/	-2.7	12.2
COc1ccc2c(c1)CCC1C2CCC2(C)C1C[C@@H](O)C2O (stereo not given in full)	2.2	/	3.7
C[C@@H]1CCCCO[C@@H](CN(C)Cc2ccc(Cl)c(Cl)c2)[C@@H](C)CN([C@H](C)CO)C(=O)c2cc(NC(=O)C3CCCCC3)ccc2O1	4.2	-2.4	114.2*
Cc1nc(C)c(C(=O)C2C(=O)C(=O)N(CCCN3CCOCC3)C2c2ccccc2)s1 (stereo not given)	-3.7	1.5	-9.8
O=C(NCc1cccnc1)c1cc(-c2cccc(Cl)c2)nc2ccccc12	0.1	/	23.9
C[C@@H]1CN([C@@H](C)CO)C(=O)c2cc(NC(=O)Nc3cccc4ccccc34)ccc2O[C@H]1CN(C)Cc1ccc(C(F)(F)F)cc1	/	1.4	86.6*
Cc1cccc(NC(=O)CSc2nnc(-c3ccc(N)cc3)n2C)c1	3.3	/	40.1

Screens: PubChem BioAssay, Broad Institute
